Measured values as given in PubChem BioAssay.
Activity calls are given as the source filed them. No rule for the calls is given here.

Target: Lethal factor (Bacillus anthracis) (UniProt P15917)
Assay: Bacillus anthracis lethal factor inhibition, microsphere flow cytometry protease assay, validation at 10 µM (AID 588461)
Settings: multiplex microsphere protease cleavage assay, hits give high values

Row | Structure (SMILES) | inhibition
1 | CCOC(=O)C1(Cc2cccc(Cl)c2)CCCN(C2CCN(C(C)=O)CC2)C1 (stereo not given) | -5.1% (inactive)
2 | COc1ccc(C2CNC(=O)C2)cc1OC1CCCC1 (stereo not given) | 1% (inactive)
3 | CCOC(=O)C1=C2c3ccc4ccccc4c3CC(C)(C)N2C(=O)C1=O | -4.6% (inactive)
4 | C[C@]12C[C@H](O)[C@H]3[C@@H](CCC4=CC(=O)CC[C@@]43C)[C@@H]1CC[C@@H]2C(=O)CO | -9.2% (inactive)
5 | COc1ccc(C(=O)Nc2cccnc2)cc1C(=O)Nc1cccnc1 | -0.7% (inactive)
